A selection follows.
aSyn UTR act = Activators via SNCA 5'UTR binding, MLPCN | activity score, % (tested at 7.5 µM), hits read low | 300,000 tested, 7.1% active | alpha-synuclein 5'UTR reporter, activators screen; in the data active = activity score below about -60%
The depositor's hits bear a star.

SMILES	aSyn UTR act
O=C(NC(=S)Nc1cc(Cl)ccc1O)c1cccc(Br)c1	-81*
Cc1cc(C2=NNC(=NC3CC3)SC2)c(C)n1-c1ccccc1F	99
O=C(Nc1nnc(CC2=CCCCC2)s1)Nc1ccccc1F	-81*
NC(=O)COC(=O)c1ccccc1Nc1ccc(SC(F)F)cc1	-82*
COc1ccc(NC(=O)N2CCn3c2nc2ccccc23)cc1	-64*
C/C(=N\NC(=O)c1cc(-c2ccc(C)s2)[nH]n1)c1ccco1	-168*
Cc1ccc(-n2nc(C)c3c(C)c(CCC(=O)Nc4ccc(CN5CCCC5)cc4)c(C)nc32)cc1	104
CCc1nc2oc3ccc(C)cc3c(=O)c2cc1C(=O)OC	-201*
Cc1ccc(C(=O)NNC(=O)c2ccco2)cc1	-69*
COc1ccc(NC(=O)Nc2ncccc2C)cc1	-157*
O=C(Nc1ccccc1)Nc1nnc(-c2cccs2)s1	-182*
COC(=O)c1ccc(C)c(NS(=O)(=O)c2ccc3c(c2)OCCO3)c1	94
Cc1ccc(-n2c(C(C)C)nc3oc4ccccc4c(=O)c3c2=O)cc1	-111*
Cc1cc2ccccn2c1C(=S)NC(=O)c1ccccc1	-82*
Oc1ccc(N=Nc2c(O)ccc3ccccc23)cc1	-98*
Cc1nn(CCOc2ccccc2)c(=O)n1-c1c(F)cccc1F	-108*
COC(=O)c1[nH]c2c(c1C)C(=O)CC(c1cccs1)C2 (stereo not drawn)	85
CSc1nc(-c2ccccc2)cn1-c1ccc(NC(C)=O)cc1	-106*
COC(=O)CNc1c(-c2ccccn2)nc2ccc(Br)cn12	-83*
CN1CCN(C(=O)c2cccc(COc3cc(Cl)ccc3Cl)c2)CC1	-164*
COc1ccccc1OCCNC(=O)c1ccc2c(c1)CCC2	-138*
CCc1ccccc1NC(=O)c1cc(-c2ccc(OC)cc2)on1	-77*
COc1ccc(CCN2CCCC(CN(C)C(=O)c3ccoc3)C2)cc1 (stereo not drawn)	-109*
O=C(N/N=C/c1ccsc1)c1ccccn1	-92*
Cc1cc(O)c(C)c(O)c1/C=N/NC(=O)c1cccnc1	69
SMILES	aSyn UTR act
Cc1ccc(C(=O)n2nc(-c3ccccc3)nc2NCc2ccco2)cc1	-68*
CCOC(=O)CC(NC(=O)c1cc2cccc(OC)c2oc1=O)c1ccc(OC)cc1 (stereo not drawn)	-70*
O=C1OCCC1Sc1nnc(-c2ccc(Cl)cc2Cl)o1 (stereo not drawn)	90
Cc1ccc(Nc2cc(C)c3c(O)cccc3n2)cc1C	-118*
O=C(Nc1ccc(Cl)cc1)OCc1ccccn1	-134*
CN1CCC(=NNc2ncnc3sc4c(c23)CCCC4)CC1	-82*
C(=N\Nc1nc2ccccc2[nH]1)/c1ccc2c(c1)OCO2	-222*
O=C(/C=C/c1cn(-c2ccccc2)nc1-c1cccnc1)c1ccco1	-63*
CC(=O)c1ccc(N2Cc3ccccc3/C2=N\C(=O)Nc2ccccc2)cc1	-98*
O=C(Nc1ccon1)c1ccc(N2CCCCC2)c([N+](=O)[O-])c1	-143*
COc1ccc(-c2ccc(-c3nnn(CC(=O)N4CCOCC4)n3)cc2)cc1	-166*
Cc1cccnc1Nc1nc(-c2ccc(F)cc2)cs1	-226*
S=C(c1ccc(-c2ccc(Cl)cc2Cl)o1)N1CCCCC1	-208*
Cc1ccc(/C=C2\SC(=S)N(CCCC(=O)Nc3cc(C)on3)C2=O)cc1	58
CCOC(=O)c1cc2ccc3ccccc3c2s1	-169*
COc1cccc(NC(=O)C(=O)NCCc2ccc(F)cc2)c1	-109*
O=c1c2ccccc2nc2c3ccccc3c(NCCN3CCOCC3)nn12	-345*
O=C(NCCc1ccccc1)c1ccc2nccnc2c1	63
CC(=O)Nc1sc(C)c(C)c1C(=O)Nc1ccc(C)cc1	-66*
CCc1ccc(N2Cc3ccccc3C2)cc1	-151*
Nc1c(C(=O)c2ccccc2)sc2nsc(SCCN3CCOCC3)c12	-157*
Cc1ccc(Nc2cc(C)c3ccc(O)cc3n2)cc1C	-94*
N#C/C(=C\c1cccs1)Sc1nc2ccccc2s1	-68*
O=c1cc(-c2ccccc2)[nH]c2ccc(F)cc12	87
Cc1cc(/C=C2\SC(=S)N(Cc3ccco3)C2=O)c(C)n1-c1ccccc1	-74*
SMILES	aSyn UTR act
COc1cccc(NC(=O)C(=O)N2CCOCC2)c1	-173*
CCCCNS(=O)(=O)c1ccc(NC(=O)c2cccs2)cc1	-66*
CC(C)(C)Nc1nc(Cl)nc(Nc2ccccc2)n1	-136*
O=C(Nc1nnc(CCc2ccccc2)s1)c1ccccc1	-91*
COc1ccc2nc(SCC(=O)c3ccco3)[nH]c2c1	-105*
Cc1ccc2oc(-c3ccccc3)nc2c1	-188*
Cc1nc(-c2ccc(NC(=O)C3CCCCC3)cc2)cs1	-174*
COc1cc2sc3ccc(-c4ccc5[nH]ccc5c4)cc3c(=O)c2cc1OC	-239*
CNC[C@H](Cc1ccccc1)NC[C@@H](Cc1cccc2ccccc12)NCCc1ccc(C)cc1	123

Screening results as filed in PubChem BioAssay.
